An excerpt weighted towards active compounds, which were near 6.3% of everything screened.
Autofluor 339 – intrinsic fluorescence of library compounds, ex339/em460 – biochemical, MLSMR library, data from DPM-DC assay, artefact control, profiling panel; compound autofluorescence, ex339/em460 nm, NADH buffer; active compounds read high; 1 = no-compound wells, NADH background; fluorescence fold increase at 10 µM; actives 5.5% (n = 65,000);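 active = at 10 µM, mean starting fluorescence two-fold or more over control wells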;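 note: signal is the first read of a kinetic run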
MK inhibit – S. pneumoniae MK inhibitors, primary screen, biochemical, PK/LDH-coupled NADH absorbance. purified MK, PK/LDH-coupled NADH absorbance 340 nm. mevalonate kinase [Streptococcus pneumoniae D39]. actives 0.48% (n = 65,000). inhibition, % at 10 µM;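 active = ranked among the strongest by inhibition in the single 10 µM screen, a fixed top-ranked set picked for dose follow-up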
NADH enzymes – inhibitors of PK/LDH coupling enzymes, profiling panel, artefact control, biochemical, MLSMR library | actives 0.02% (n = 65,000) | IC50, µM (titrated, usually from 10 µM), without a hit: top-dose inhibition | coupled PK/LDH NADH assays, four targets | AID 774, 2007;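 active = single-dose screening hits from any of four coupled enzyme assays that gave an IC50 when retested across doses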;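 note: the DPM-DC format reads NADH fluorescence rather than 340 nm absorbance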
PMK inhibit – S. pneumoniae PMK inhibitors, primary screen, biochemical, mevalonate pathway, pilot trial included. phosphomevalonate kinase (Streptococcus pneumoniae D39). purified PMK, PK/LDH-coupled NADH absorbance 340 nm. inhibition, % at 10 µM. actives 0.49% (n = 65,000);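 active = top-ranked compounds by inhibition in the single 10 µM screen, taking a fixed number of the strongest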;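 note: 0% = full reaction with DMSO carrier and 100% = background rate without enzyme reaction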
A340 absorber – compound light absorbance at 340 nm, profiling panel, artefact control, biochemical, MLSMR library, data from PS, PMK, MK assays; 65,000 tested, under 10 active; compound absorbance at 340 nm, fold over control; fold change at 10 µM;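 active = at 10 µM dose, initial 340 nm absorbance at least 2 fold that of control wells; inactive = change under 2 fold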;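 note: initial absorbance extrapolated from kinetic A340 decline of NADH oxidation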
DPM-DC inhibit – S. pneumoniae DPM-DC inhibitors, primary screen, biochemical, PK/LDH-coupled NADH fluorescence | diphosphomevalonate decarboxylase (Streptococcus pneumoniae D39) | purified DPM-DC | calls only at 10 µM | actives 0.49% (n = 65,000) | AID 556, 2006;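 active = the 320 compounds with the highest percent inhibition in the single-dose primary screen, excluding strongly autofluorescent ones, cut at about 32% in these data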;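 note: kinetic rate of NADH fluorescence loss reporting ADP formed by the decarboxylase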
An asterisk follows results filed as active; i = inactive; nt = no result shown; + = active, no number.

SMILES	Autofluor 339	MK inhibit	NADH enzymes	PMK inhibit	A340 absorber	DPM-DC inhibit
Cc1cc(-c2ccccc2)nc(N2CCN(c3ccccn3)CC2)n1	1.38	0.0	2.0%	6.0	0.95	i
CCNC(=O)Cc1ccc(NS(=O)(=O)c2ccc(F)cc2)cc1	1.09	0.0	0.0%	0.0	0.99	i
CSc1nnc(-c2cnccn2)n1CCCN1CCCC1=O	1.13	0.0	0.0%	1.0	1.01	i
N#Cc1cc2c(nc1SCc1cccnc1)CCCCC2	1.1	8.0	3.0%	0.0	1.05	i
N#Cc1c(C(F)(F)F)cc(-c2ccco2)nc1SCc1ccccn1	2.09*	4.0	2.0%	0.0	1.04	nt
Cc1ccc2c(c1)nnn2C1CCN(CC(=O)Nc2ccccc2N2CCOCC2)CC1	1.13	8.0	4.0%	3.0	0.97	i
O=C(c1cc2ccccc2oc1=O)N1CCCN(C(=O)c2cc3ccccc3oc2=O)CC1	1.42	0.0	5.0%	16.0	1.06	i
CCc1cc(=O)oc2c(CN3CCCC3)c(O)c(Cl)cc12	2.3*	4.0	2.0%	0.0	1.12	nt
CCCCc1c(O)n2c(nc3ccccc32)[nH]c1=O	1.04	4.0	1.0%	0.0	1.01	i
c1ccc(N2CCOCC2)c(Nc2nc3ccccc3n3cnnc23)c1	1.19	0.0	4.0%	8.0	1.08	i
CC(C)n1cc(/C=C(\C#N)S(=O)(=O)c2ccccc2)c2ccccc21	1.12	8.0	6.0%	3.0	1.04	i
O=c1c2cc(N3CCOCC3)ccc2[nH]c(=S)n1CCCN1CCCCC1	2.15*	0.0	5.0%	16.0	1.02	i
Cc1cnc(N)c2c(=O)oc3ccccc3c12	2.11*	5.0	6.0%	6.0	1.12	nt
CC(=O)C1=C(O)C(=O)N(c2cccc(C(=O)O)c2)C1c1ccc(F)cc1 (configuration not stated)	1.12	11.0	10.0%	9.0	1.1	i
O=C(NCc1cn2ccsc2n1)c1cccs1	1.05	7.0	5.0%	8.0	1.02	i
COc1ccccc1-n1c(SCC(=O)N2CCCCC2)nnc1-c1ccccc1O	1.04	5.0	11.0%	27.0*	1.01	i
COc1ccc(CCN2CC(O)=C(c3nc4ccccc4c(=O)[nH]3)C2=N)cc1OC	2.33*	9.0	4.0%	10.0	1	nt
O=S(=O)(c1ccc(Br)s1)n1cccn1	1.08	0.0	3.0%	8.0	1	i
CC(=O)N1CCC2(CC1)CC(=O)c1cc(OCC(=O)NCc3ccco3)ccc1O2	3.39*	0.0	6.0%	12.0	1	nt
CCCn1c(=NC(=O)c2ccncc2)c(C#N)cc2c(=O)n3cccc(C)c3nc21	3.6*	0.0	5.0%	9.0	1.08	nt
O=C(COC(=O)c1ccc(S(=O)(=O)N2CCCC2)cc1)NCc1ccccc1	1.05	11.0	10.0%	15.0	1.01	i
Cc1ccccc1-n1nc(C)c2cc(C(=O)NCc3cccnc3)sc21	1.17	5.0	2.0%	1.0	0.98	i
CCOC(=O)CCC(NC(=O)c1cncc(O)c1)C(=O)OCC (configuration not stated)	2.91*	5.0	6.0%	0.0	1.1	i
Cc1nc(NC2=NCN(Cc3ccc4c(c3)OCO4)CN2)nc2ccccc12	1.07	9.0	5.0%	5.0	1.01	i
COc1ccc(-c2cc(C(=O)N3CCN(c4ccccn4)CC3)c3ccccc3n2)cc1	2.66*	0.0	9.0%	16.0	1.08	i
SMILES	Autofluor 339	MK inhibit	NADH enzymes	PMK inhibit	A340 absorber	DPM-DC inhibit
COc1cc(-c2cc(C(F)(F)F)n3ncc(C(=O)O)c3n2)cc(OC)c1OC	1.11	11.0	4.0%	2.0	1.1	i
Cc1ccc2nc3c(cc(C#N)c(=O)n3CC3CCCO3)c(=O)n2c1 (configuration not stated)	3.82*	8.0	11.0%	14.0	1.06	nt
O=C(CCOc1ccccc1)NCC(c1ccco1)N1CCCCC1 (configuration not stated)	1.18	1.0	6.0%	17.0	0.98	i
COc1ccccc1NC(=O)c1sc2nc(-c3ccco3)ccc2c1N	3.83*	11.0	7.0%	3.0	1.15	nt
CCOc1cc2[nH]c(=O)n(CC3CCC(C(=O)NCCCOC)CC3)c(=O)c2cc1OCC (configuration not stated)	2.14*	0.0	0.0%	0.0	1.04	i
C=CCn1c(SCC(N)=O)nnc1-c1cc(Br)ccc1O	1.1	3.0	2.0%	3.0	1.11	i
Cc1cc(C)c2c(n1)nn1c(N3CCN(c4ccccn4)CC3)cc(C)nc21	3.04*	9.0	12.0%	10.0	1.02	i
COc1ccc2c(c1OC)C(=O)N1C(C(=O)O)Cc3c([nH]c4ccccc34)C21 (configuration not stated)	2.17*	1.0	4.0%	4.0	1.02	i
CC(C)CC(c1nnnn1Cc1ccccc1)N1CCN(C(=O)c2ccco2)CC1 (configuration not stated)	0.89	0.0	7.0%	14.0	0.99	i
Cc1nc(N2CCOCC2)c(C#N)c2c1COC(C)(C)C2	2.29*	0.0	0.0%	0.0	1.04	nt
Cc1ccc(S(=O)(=O)c2nc(S(C)(=O)=O)sc2NCC2CCCO2)cc1 (configuration not stated)	2.14*	7.0	4.0%	0.0	1.08	nt
CC1(C)Oc2ccc3ccc(=O)oc3c2-c2cn[nH]c21	1.38	0.0	3.0%	6.0	1.11	i
O=C(CCN1C(=O)c2ccccc2C1=O)NC1=NCCS1	1.03	6.0	19.0%	51.0*	0.82	i
CCN1c2ccccc2-c2nc3ccccc3n2C1c1cccnc1 (configuration not stated)	3.75*	5.0	6.0%	7.0	1.03	nt
Cc1ccccc1-n1c(SCC(=O)c2cc(C)n(C)c2C)nnc1-c1ccncc1	1.13	11.0	5.0%	3.0	1.09	i
Cc1ccc2c(c1)-c1cc(C)nn1C(c1sccc1C)N2 (configuration not stated)	2.2*	12.0	14.0%	8.0	1.02	i
COCCn1c(SCC(=O)c2[nH]c(C)c(C(C)=O)c2C)nc2ccccc21	1.05	0.0	6.0%	18.0	1.06	i
C=CCn1c(N)c(C(=O)OC(C)(C)C)c2nc3ccccc3nc21	2.48*	8.0	5.0%	7.0	0.98	nt
CCCc1cc(=O)n2c(nc3ccccc32)[nH]1	3.89*	4.0	4.0%	4.0	1.03	nt
COc1cccc(NC(=O)N2CCN(Cc3nc4ccccc4c(=O)[nH]3)CC2)c1	1.03	5.0	3.0%	3.0	1.01	i
CCOC(=O)Cn1c(=O)oc2cc(S(=O)(=O)N3CCc4ccccc43)ccc21	1.06	0.0	3.0%	7.0	1.05	i
COc1ccccc1NC(=O)C1CCCCC1	1.12	1.0	0.0%	0.0	1.07	i
N#Cc1c(N2CCCC2)nc(N)c2c(N)nc(N3CCCC3)cc12	2.51*	3.0	2.0%	5.0	0.97	nt

Source: PubChem (SRMLSC)
